# Laboratory results taken from PubChem BioAssay (Tox21).
# Results filed as inconclusive are left out. Where a call stands in place of a potency, no number is given. A number with no mark means an inactive call. Activity calls are given as the source filed them. Calls follow the shape of the dose curve; as a rule, active = well fitted cell-killing curve with a large enough effect in the repeat runs; inconclusive = weak or mixed curves, or effect the other way; inactive = flat fitted curve, though single readings scatter.
# Test: qHTS RealTime-Glo MT Cell Viability Assay in HEK293 cells - 32 hour (AID 1224868); also: nearly all actives have a fitted effect of over 50% in size; as to activity change, negative = cytotoxic: top concentration of the series differs between compounds
# Details: RealTime-Glo luminescence; series mostly up to 76.8 µM
# From the text: National Center for Advancing Translational Sciences [NCATS]
# NIH Chemical Genomics Center [NCGC]
# U.S. Environmental Protection Agency [EPA]
# National Institutes of Environmental Health Sciences [NIEHS]
# National Toxicology Program [NTP]
# U.S. Food and Drug Administration [FDA]
# Measure of cell viability is critical in the cell-base assay. Analysis of cell viability is necessary for the characterization of cell responses to cytotoxic drugs and environmental stress. A RealTime-Glo MT Cell Viability Assay to monitor cell viability in real time of continues cell culture during 40 hours of compound treatment was used to screen Tox21 10K library compounds in Hek293 cells. The RealTime-Glo MT Cell Viability Assay is a nonlytic, homogeneous, bioluminescent method to measure cell viability in real time using a simple, plate-based method. The assay involves adding NanoLuc luciferase and a cell-permeant prosubstrate to cells in culture. Viable cells reduce the proprietary prosubstrate to generate a substrate for NanoLuc luciferase. This substrate diffuses from cells into the surrounding culture medium, where it is rapidly used by the NanoLuc Enzyme to produce a luminescent signal. The signal correlates with the number of viable cells, making the assay well suited for cytotoxicity studies.
# Tox21 Assay Protocol Summary:
# The mixture of Hek293 cell suspension and reagents were dispensed at 600cells/6 ul/well in 1536-well tissue culture treated black solid bottom plates using a Multidrop dispenser. After the assay plates were incubated at a 37 C/5% CO2 incubator for 5 hours, 23 nL of compounds dissolved in DMSO, positive and negative controls was transferred to the assay plate by a pintool work station. The plates were incubated at 37 C for 40 hours. The luminescence intensity were measured at 0h, 8h, 16h, 24h, 32h and 40h time points using ViewLux plate reader during compound treatment.
# Potency is read from the fitted curve at half-maximal effect.
SMILES,Potency,"activity change, negative = cytotoxic"
Cc1c(Cl)cccc1Nc1ccccc1C(=O)O,inactive,
CC1(C)CC(=O)CC(C)(C)N1,inactive,
c1ccc(CCNc2nc(-c3ccccc3)cs2)cc1,inactive,
Cc1c(N=C=O)cccc1N=C=O,inactive,
Cc1c(-c2cccnc2)c2ccccc2n1CCCCC(=O)O,inactive,
OCCCO,inactive,
CCN(CC)CC(=O)OCC(=O)[C@@]1(O)CC[C@H]2[C@@H]3CCC4=CC(=O)CC[C@]4(C)[C@H]3[C@@H](O)C[C@@]21C,inactive,
CCC(C)C1N=C(C)C(C)S1 (stereo not given),inactive,
CCCCCCCCCCCCCCCCC(=O)O,inactive,
CCCCCCCCCCCC(=O)OCC,inactive,
Cc1ccc2ccccc2c1[N+](=O)[O-],inactive,
CC(C)C[C@H](NC(=O)[C@H](Cc1ccccc1)NC(=O)c1cnccn1)B(O)O,0.0379 µM (active),
O=C(O)c1cc(C(=O)O)cc([N+](=O)[O-])c1,inactive,
CC(C(=O)O)c1ccc(/C=C2\CCCCC2=O)cc1 (stereo not given),inactive,
Cc1ccccc1CCO,inactive,
CCCCCCCCNC,inactive,
CC(C)CCCCCCCOC(=O)c1ccc(C(=O)OCCCCCCCC(C)C)c(C(=O)OCCCCCCCC(C)C)c1,inactive,
C=CC(C)(O)CC/C=C(/C)CCC=C(C)C (stereo not given),inactive,
CCOc1cc(OCC)c(C(C)=O)cc1OCC,21.5 µM (active),
Cc1cc(N)n(-c2ccccc2)n1,inactive,

SMILES,Potency,"activity change, negative = cytotoxic"
CCCCCCCCCCCCSCCOCCO,inactive,
CCCCCCCCC(=O)OCC(C)OC(=O)CCCCCCCC (stereo not given),inactive,
CCCOC(C)=O,inactive,
c1ccc(-c2ccc(-c3ccccc3)cc2)cc1,,0.807% [at 15.8 µM]
CCCCCC1CCC(=O)O1 (stereo not given),inactive,
c1ccc(CN(Cc2ccccc2)Cc2ccccc2)cc1,inactive,
CC(=O)c1ccc(Cl)c(Cl)c1Cl,inactive,
C/C(=C(\CCO)SS/C(CCO)=C(\C)N(C=O)Cc1cnc(C)nc1N)N(C=O)Cc1cnc(C)nc1N,inactive,
Nc1ncnc2c1ncn2[C@@H]1O[C@H](CO)[C@@H](O)[C@H]1O,inactive,
CCC(C)CCCC(C)(C)O (stereo not given),inactive,
CC(O)CN (stereo not given),inactive,
COC(=O)/C=C/C(C)=C\C=C\C(C)=C\C=C\C=C(C)\C=C\C=C(C)\C=C\C(=O)O,inactive,
CCCC1CCOC(C)S1 (stereo not given),inactive,
CC(=O)Nc1ccn(C2COC(COC(=O)c3ccccc3)O2)c(=O)n1 (stereo not given),inactive,
COc1cc(CNC(=O)CCCC/C=C/C(C)C)ccc1O,7.56 µM (active),
O=C(OCCOCCOCCOC(=O)c1ccccc1)c1ccccc1,inactive,
CC(CCl)OC(C)CCl (stereo not given),inactive,
CCOC(OCC)OCC,inactive,
CC(C)=CCCC(C)C=O (stereo not given),inactive,
C[Si](C)(C)O[Si](C)(C)O[Si](C)(C)C,inactive,
